Source: PubChem BioAssay (National Center for Advancing Translational Sciences (NCATS))
FLuc inh = inhibitors of firefly (Photinus pyralis) luciferase; P08659; purified P. pyralis luciferase, luminescence, biochemical; Potency, µM (titrated, usually from 115 µM), hits mostly inhibitors; 2.5% of 76,000 active; AID 1347043; also: nearly all actives have a fitted effect of over 65% in size
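Purified 10nM P. pyralis luciferase with 10uM D-luciferin and 10uM ATP in 50mM Tris acetate pH 7.5, 10mM Mg acetate, 0.01% Tween-20, 0.05% BSA. qHTS titration; luminescence read by CCD imager.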
NIH3T3 tox = cytotoxic compounds in NIH 3T3 cells. NIH 3T3 viability, CellTiter-Glo ATP luminescence, 48-72 h. Potency, µM (titrated, usually from 96.7 µM), most hits filed as inhibitors. 4.3% of 94,000 active; also: nearly all actives have a fitted effect of over 55% in size
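First NIH 3T3 cells are plated at 400 cells/well; next compound is pinned in; then plates incubate 48 or 72 hr at 37 °C; finally CellTiter-Glo is added and luminescence read after 10 min.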
NPR1 antag = antagonists of human natriuretic peptide receptor Npr1. 1.6% of 76,000 active. Potency, µM (series often up to 46.3 µM), usual class: inhibitors. AID 1347048. HEK293 hNpr1 GloSensor cGMP, ANP-stimulated luminescence; calls by dose curve; also: nearly all actives have a fitted effect of over 60% in size
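Compound pre-incubated 30 min at room temperature on GloSensor-loaded HEK293 cells stably carrying hNpr1 and the pGS-40F cGMP biosensor. Stimulation uses hNppA at 0.1 nM final; luminescence is taken at baseline and 20 min post-agonist.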
HEK cytotox = kills HEK 293 cells; HEK 293 viability, ATP luminescence (CellTiter-Glo), 48-72 h; Potency, µM (top dose mostly 115 µM), most hits filed as inhibitors; 6.6% of 94,000 active; also: nearly all actives have a fitted effect of over 60% in size
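Cells seeded first (HEK 293, 250 cells/well), then compound added by pintool. Incubation ran 48 or 72 hr at 37 degree Celsius. CellTiter-Glo was added and luminescence imaged after 10 min at room temperature.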
Npr1 antag conf = hNpr1 antagonism, confirmation assay | shares compounds with NPR1 antag | HEK293 hNpr1 cGMP GloSensor luminescence, ANP-stimulated | Potency, µM (doses to about 57.6 µM), usual class: inhibitors | 76% of 1,400 active; calls by dose curve; also: nearly all actives have a fitted effect of over 70% in size
NPR2 antag = selectivity test of Npr1 antagonists against human Npr2. Potency, µM (highest dose often 57.6 µM), actives largely listed as inhibitors. HEK293 hNpr2 GloSensor cGMP luminescence, CNP-stimulated. AID 1347046. 67% of 1,400 active. shares compounds with NPR1 antag; calls by dose curve; also: nearly all actives have a fitted effect of over 70% in size
Target sequence (P20594 whole entry, looked up): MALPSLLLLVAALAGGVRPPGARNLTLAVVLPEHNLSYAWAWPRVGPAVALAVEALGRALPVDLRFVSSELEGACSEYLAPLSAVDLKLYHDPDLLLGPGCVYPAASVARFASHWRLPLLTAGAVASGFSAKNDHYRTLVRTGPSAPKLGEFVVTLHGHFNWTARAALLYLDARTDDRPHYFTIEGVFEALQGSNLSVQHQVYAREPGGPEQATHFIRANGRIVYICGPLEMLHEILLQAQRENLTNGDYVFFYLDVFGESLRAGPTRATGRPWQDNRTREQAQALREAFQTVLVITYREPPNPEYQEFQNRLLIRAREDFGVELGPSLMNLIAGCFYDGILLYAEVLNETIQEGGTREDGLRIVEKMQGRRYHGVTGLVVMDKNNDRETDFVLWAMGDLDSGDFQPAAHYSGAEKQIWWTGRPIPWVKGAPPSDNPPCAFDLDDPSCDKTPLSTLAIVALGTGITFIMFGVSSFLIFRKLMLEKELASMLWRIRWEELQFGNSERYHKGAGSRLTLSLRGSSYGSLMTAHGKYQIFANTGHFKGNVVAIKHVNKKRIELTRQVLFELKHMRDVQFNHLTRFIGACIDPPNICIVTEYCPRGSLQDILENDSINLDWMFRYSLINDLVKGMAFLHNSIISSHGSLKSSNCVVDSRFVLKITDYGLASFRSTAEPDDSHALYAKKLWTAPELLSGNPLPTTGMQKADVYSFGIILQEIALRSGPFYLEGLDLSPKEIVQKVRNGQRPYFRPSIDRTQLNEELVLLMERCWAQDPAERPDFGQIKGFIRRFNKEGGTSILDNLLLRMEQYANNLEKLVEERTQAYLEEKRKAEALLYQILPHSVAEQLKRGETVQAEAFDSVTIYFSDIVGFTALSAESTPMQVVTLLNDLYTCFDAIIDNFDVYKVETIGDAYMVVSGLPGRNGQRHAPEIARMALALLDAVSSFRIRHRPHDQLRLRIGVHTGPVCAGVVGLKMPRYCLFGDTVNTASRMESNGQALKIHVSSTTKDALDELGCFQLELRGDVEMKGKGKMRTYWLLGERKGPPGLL
FLuc counter = counter-screen for Npr1 antagonists: firefly luciferase inhibitors; shares compounds with NPR1 antag; purified FLuc enzyme, luminescence, Km substrate; Potency, µM (top dose mostly 57.6 µM), usual class: inhibitors; 0.7% of 1,400 active; AID 1347047
GloSensor cGMP = control cell line activity, Npr1 antagonist counter-screen | shares compounds with NPR1 antag | AID 1347051 | 69% of 1,400 active | Potency, µM (doses to about 57.6 µM), hits mostly inhibitors | HEK293 GloSensor cGMP, SNP-stimulated, luminescence; calls by dose curve; also: nearly all actives have a fitted effect of over 70% in size
A number is an active result; 0 = inactive; ? = inconclusive; - = no result given. The list is not random: actives were taken first. Their share in the collection is about 11%. Unless noted, calls follow the shape of the dose curve; as a rule, active = well fitted curve in the direction sought with a large enough effect; inconclusive = small, poorly fitted or top-dose-only effect, or another doubt; inactive = no such curve, though single readings can be large; an effect the other way counts as inactive or inconclusive.

SMILES	FLuc inh	NIH3T3 tox	NPR1 antag	HEK cytotox	Npr1 antag conf	NPR2 antag	FLuc counter	GloSensor cGMP
CCn1cc(CNC(=O)c2ccc(OC3CCN(S(=O)(=O)N(C)C)CC3)cc2)cn1	0	0	13µM	?	19µM	19µM	0	11µM
O=C1NCc2ccccc2CC12CCN(Cc1ccc(F)cc1O)CC2	-	0	-	?	-	-	-	-
COc1ccc(C(=O)N2CCC3(CC2)N=C(c2cccc(Br)c2)NO3)c(OC)c1	0	?	11.2µM	?	24.3µM	24.3µM	0	21.7µM
Cc1nn2c(c1-c1ccnn1C(C)C)N(Cc1ccc(C(=O)O)s1)CCC2	0	12.6µM	15.8µM	?	11.1µM	11.1µM	0	14µM
C=CCNC(=O)N1[C@@H](c2ccccc2)[C@@H](C(=O)OCC)C[C@]12CCCCN(CCOC)C2=O	-	?	-	0	-	-	-	-
O=[N+]([O-])c1cccc(-c2noc([C@@H]3C[C@@H](O)CN3Cc3ccccc3O)n2)c1	0	?	0	?	-	-	-	-
COc1ncccc1-c1cc(C2=CCOCC2)c2cncn2c1	0	?	0	0	-	-	-	-
COc1ccc(CN2CC3(CCN(C(=O)Nc4cccc(C(F)(F)F)c4)CC3)C2=O)cc1	0	?	16µM	?	?	?	0	?
Cc1ccc(NC(=O)CN2C(=O)NC3(CCS(=O)(=O)CC3)C2=O)cc1C	0	0	0	0	-	-	-	-
CCCOc1ccccc1C(=O)N1CCc2onc(-c3ccccc3)c2C1	0	?	?	?	?	?	0	0
CN1C[C@@H](NC(=O)Nc2cccc(C#N)c2)C[C@H]1c1nc(-c2ccc(Cl)cc2)no1	0	40µM	25µM	?	16µM	25µM	0	18µM
